Assay outcomes from PubChem BioAssay.
Compounds with a hit are over-represented: about 6.8% of the library has one in this group of screens.
Tcruzi prolif = inhibitors of T. cruzi proliferation; T. cruzi beta-gal in NIH3T3, GalScreen luminescence, 90 h; inhibition, % at 8.34 µM; actives 5.9% (n = 77,000);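 active means mean inhibition above about 93%, with at least 55% of replicates each passing it, limit read from the data, passing the limit was not always enough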
C diff growth = C. difficile growth inhibition | Clostridium difficile clinical isolate growth, OD600, 24 h; hits give low values | growth activity, negative = inhibition, % at 16 µg/mL (by protocol) | actives 0.25% (n = 86,000) | AID 1259249;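 active means mean growth activity at or below -80% and every replicate also at or below -80%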;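 further: 0% = DMSO wells and -100% = levofloxacin 16 µg/mL wells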
Pf Dd2 inh = blocks growth of Plasmodium falciparum Dd2 parasites; actives 2.3% (n = 94,000); AID 1159554; activity change, % at 10 µM; P. falciparum Dd2 growth, SYBR Green, 72 h; hits give low values; in the data active means activity change below about -80%
An asterisk follows results filed as active.

Results for C[C@@H]1CN([C@@H](C)CO)C(=O)c2cc(NS(=O)(=O)c3ccccc3)ccc2O[C@@H]1CN(C)S(=O)(=O)c1ccccc1 ?
Tcruzi prolif: 19; C diff growth: -3; Pf Dd2 inh: -3

How did C[C@@H]1CN([C@@H](C)CO)C(=O)c2cc(NC(=O)Nc3cccc4ccccc34)ccc2O[C@@H](C)CCCCO[C@@H]1CN(C)Cc1ccncc1 do in these assays?
Tcruzi prolif: 8; C diff growth: 4; Pf Dd2 inh: -46

What do the screens show for `Cc1ccc(-c2cnc3c(c2)C(=O)N([C@@H](C)CO)C[C@H](C)[C@@H](CN(C)Cc2ccccc2C(=O)O)O3)cc1`?
Tcruzi prolif: -6; C diff growth: -4; Pf Dd2 inh: 29

What do the screens show for `COCC#Cc1ccc2c(c1)O[C@H](CN(C)CC1CCOCC1)[C@H](C)CN([C@@H](C)CO)S2(=O)=O`?
Tcruzi prolif: 13; C diff growth: 1; Pf Dd2 inh: -77

How did Cc1ccc(S(=O)(=O)N(C)C[C@H]2Oc3ccc(NC(=O)Cc4cn(C)c5ccccc45)cc3C(=O)N([C@H](C)CO)C[C@@H]2C)cc1 do in these assays?
Tcruzi prolif: 26; C diff growth: -1; Pf Dd2 inh: -83*

Results for CNC(=O)C[C@@H]1CC[C@@H]2[C@@H](COc3ccc(NC(=O)Nc4ccccc4)cc3C(=O)N2C)O1 ?
Tcruzi prolif: -4; C diff growth: -8; Pf Dd2 inh: -3

Results for C[C@@H]1CN([C@@H](C)CO)C(=O)c2cc(NC(=O)Nc3ccccc3)ccc2O[C@@H]1CN(C)C(=O)Nc1cccc2ccccc12 ?
Tcruzi prolif: 15; C diff growth: -1; Pf Dd2 inh: -91*

What do the screens show for `O=C(C[C@@H]1CC[C@H]2[C@@H](COC[C@@H](O)CN2S(=O)(=O)c2cccc(F)c2)O1)Nc1ccc(-c2ccccc2)cc1`?
Tcruzi prolif: 92; C diff growth: -39; Pf Dd2 inh: 4

How did CC=Cc1ccc2n(c1=O)C[C@H]1[C@H](CO)[C@@H](C(=O)N[C@H](C)c3ccccc3)N(C(=O)c3ccccn3)[C@@H]21 (mixture of isomers) do in these assays?
Tcruzi prolif: 43; C diff growth: 3; Pf Dd2 inh: 3

What do the screens show for `COc1ccc(S(=O)(=O)N(C)C[C@H]2OCCCC[C@@H](C)Oc3ccc(NC(=O)c4ccccc4)cc3C(=O)N([C@@H](C)CO)C[C@@H]2C)cc1`?
Tcruzi prolif: 91; C diff growth: 17; Pf Dd2 inh: -83*

How did CNC[C@H]1OCCCC[C@@H](C)Oc2ccc(NC(=O)Nc3c(C)noc3C)cc2C(=O)N([C@@H](C)CO)C[C@H]1C do in these assays?
Tcruzi prolif: 13; C diff growth: -2; Pf Dd2 inh: 5

Results for C[C@@H]1CN([C@H](C)CO)C(=O)c2cccc(NC(=O)CCCCCC(=O)Nc3ccccc3N)c2O[C@@H]1CN(C)Cc1ccccc1 ?
C diff growth: -5; Pf Dd2 inh: -78

Results for COc1ccccc1CN1CC[C@@H]2[C@@H](CO)Nc3ccc(-c4cccc(F)c4)cc3[C@@H]21 ?
Tcruzi prolif: 49; C diff growth: -6; Pf Dd2 inh: -68

Results for CO[C@@H](CN(C)S(=O)(=O)c1ccc(Cl)cc1)[C@H](C)CN(Cc1ccccc1Cl)[C@@H](C)CO ?
Tcruzi prolif: 71; Pf Dd2 inh: -28

How did COCC#Cc1cnc2c(c1)C(=O)N([C@H](C)CO)C[C@@H](C)[C@@H](CN(C)S(=O)(=O)c1cn(C)cn1)O2 do in these assays?
Tcruzi prolif: -52; C diff growth: -2; Pf Dd2 inh: 19

How did C[C@@H]1CN([C@@H](C)CO)S(=O)(=O)c2ccc(C#CC3CCCC3)cc2O[C@@H]1CN(C)C(=O)Cc1ccccc1 do in these assays?
C diff growth: 6; Pf Dd2 inh: -22

Results for C[C@@H]1CN([C@@H](C)CO)C(=O)c2cc(C#CCc3ccccc3)cnc2O[C@H]1CN(C)CC1CCCC1 ?
Tcruzi prolif: 88; C diff growth: 4; Pf Dd2 inh: -86*

How did Cc1noc(C)c1NC(=O)Nc1ccc2c(c1)C(=O)N([C@H](C)CO)C[C@H](C)[C@@H](CN(C)C(=O)Nc1ccc(F)cc1)OCCCC[C@H](C)O2 do in these assays?
Tcruzi prolif: 24; C diff growth: 0; Pf Dd2 inh: 4

Results for C[C@@H]1CN([C@H](C)CO)C(=O)c2cccc(NC(=O)CCCCCC(=O)Nc3ccccc3N)c2O[C@@H]1CN(C)Cc1ccc(-c2ccccc2)cc1 ?
C diff growth: 6; Pf Dd2 inh: -89*

How did Cc1ccc(S(=O)(=O)N(C)C[C@@H]2OCCCC[C@@H](C)Oc3ccc(NC(=O)Nc4ccccc4)cc3C(=O)N([C@@H](C)CO)C[C@H]2C)cc1 do in these assays?
Tcruzi prolif: 46; C diff growth: 0; Pf Dd2 inh: -67

How did O=C(c1ccccc1)N1CC[C@@H]2[C@H](CO)Nc3ccc(-c4ccc(F)cc4)cc3[C@@H]21 do in these assays?
Tcruzi prolif: 48; C diff growth: -7; Pf Dd2 inh: 5

How did CCC(=O)N1CC(=O)N2[C@@H](CO)[C@H](c3ccc(C#CCc4ccccc4)cc3)[C@@H]2C1 do in these assays?
C diff growth: -16; Pf Dd2 inh: -85*

How did CC(C)NC(=O)Nc1cccc2c1O[C@H](CN(C)C(=O)Nc1ccc3c(c1)OCO3)[C@H](C)CN([C@@H](C)CO)C2=O do in these assays?
Tcruzi prolif: 39; Pf Dd2 inh: -83*

How did CC(C)C#Cc1ccc([C@H]2[C@@H](CO)N3CCCCN(C(=O)c4ccc(F)cc4)C[C@@H]23)cc1 do in these assays?
Tcruzi prolif: 84; C diff growth: 44; Pf Dd2 inh: 1

What do the screens show for `CC(C)NC(=O)Nc1cccc2c1O[C@H](CN(C)Cc1ccc3c(c1)OCO3)[C@@H](C)CN([C@@H](C)CO)C2=O`?
C diff growth: 11; Pf Dd2 inh: -10

How did N#C[C@H]1[C@@H](c2ccc(C#CCC3CCCC3)cc2)[C@H](CO)N1C(=O)c1ccccn1 do in these assays?
Tcruzi prolif: 101*; C diff growth: -3; Pf Dd2 inh: -43

What do the screens show for `COCC#Cc1ccc2c(c1)O[C@H](CN(C)C(=O)CC1CC1)[C@H](C)CN([C@@H](C)CO)S2(=O)=O`?
Tcruzi prolif: 68; C diff growth: 1; Pf Dd2 inh: -32

How did CO[C@@H]1CN(C)C(=O)c2ccc(NC(=O)Nc3ccc(C(F)(F)F)cc3)cc2OC[C@@H](C)NC[C@@H]1C do in these assays?
C diff growth: 22; Pf Dd2 inh: -83*

What do the screens show for `O=C(c1ccc(F)cc1)N1CC[C@H]2[C@H](CO)Nc3ccc(-c4ccccc4F)cc3[C@H]21`?
Tcruzi prolif: 55; C diff growth: 19; Pf Dd2 inh: -30

What do the screens show for `C[C@@H]1CCCCO[C@H](CN(C)C(=O)NC2CCCCC2)[C@H](C)CN([C@@H](C)CO)C(=O)c2cc(NC(=O)Nc3ccc(C(F)(F)F)cc3)ccc2O1`?
Tcruzi prolif: 85; C diff growth: -1; Pf Dd2 inh: -12

How did C[C@@H]1CN([C@@H](C)CO)C(=O)Cc2cc(NC(=O)CCCN(C)C)ccc2O[C@@H]1CN(C)S(=O)(=O)c1ccc(Cl)cc1 do in these assays?
C diff growth: 18; Pf Dd2 inh: -6

Results for COCC(=O)N1[C@H](CO)[C@H](c2ccc(C#CCC3CCCC3)cc2)[C@@H]1C#N ?
Tcruzi prolif: 89; C diff growth: 2; Pf Dd2 inh: -28

How did C[C@@H]1CN([C@H](C)CO)C(=O)c2c(c3ccccc3n2C)-c2ccccc2CO[C@H]1CN(C)Cc1cccc2c1OCCCO2 do in these assays?
C diff growth: 5; Pf Dd2 inh: -68
